Bioassay records (PubChem BioAssay)
Only some compounds are listed: those with a hit (about 1.8% of all), similar ones and a draw of the others.
GALR2 ag: activates the human galanin receptor 2; 140,000 compounds, 0.48% hits; activation, % (no concentration beside the values); O43603; GALR2-expressing cells, agonist activation read-out; in the data active means activation above about 5%, passing the limit was not always enough;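 further: 0% = vehicle buffer wells and 100% = reference agonist at full effect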
Target sequence (O43603 whole entry, looked up): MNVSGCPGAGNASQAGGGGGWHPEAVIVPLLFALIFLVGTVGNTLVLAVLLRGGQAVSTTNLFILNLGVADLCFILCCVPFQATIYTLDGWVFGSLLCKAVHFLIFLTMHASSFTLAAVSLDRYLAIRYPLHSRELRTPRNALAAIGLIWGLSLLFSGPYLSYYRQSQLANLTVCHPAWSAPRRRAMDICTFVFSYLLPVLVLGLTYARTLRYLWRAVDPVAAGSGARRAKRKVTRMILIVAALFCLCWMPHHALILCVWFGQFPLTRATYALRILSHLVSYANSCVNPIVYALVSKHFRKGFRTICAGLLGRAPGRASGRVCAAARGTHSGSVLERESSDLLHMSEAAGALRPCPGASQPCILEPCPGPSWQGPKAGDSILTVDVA
S1P2 ag: S1P2 (human) receptor agonism | O95136 | S1P2-expressing cell line, agonist reporter read-out | activation, % at 4.5 µM | 97,000 compounds, 0.46% hits; in the data active means activation above about 16%;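 further: 0% = vehicle low control and 100% = maximal reference agonist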
MRP-1 activ: MRP-1 activation; AID 799; 140,000 compounds, 0.61% hits; H69AR cells + doxorubicin, viability rescue, CellTiter-Glo; viability increase, % at 10 µM;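 active means viability gain under doxorubicin at or above a set limit, the compound median plus 3 SD, cut at about 4.7% in these data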;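 further: MRP-1 overexpressing cells given doxorubicin 25 µM after compound pretreatment; 18-22 h compound pretreatment then 72 h with doxorubicin before readout; 0% = doxorubicin-only wells and 100% = vehicle-treated cells without doxorubicin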
S1P2 antag: antagonists of human S1P2 receptor. 97,000 compounds, 0.21% hits. inhibition, % at 5 µM. cell-based S1P2 antagonist assay, inhibition at 5 uM. O95136; in the data active means inhibition above about 45%;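 further: CRE beta-lactamase reporter cells expressing human S1P2 stimulated with S1P; 0% = agonist at EC80 alone and 100% = agonist plus reference antagonist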
MRP reversal: reverses drug resistance mediated by MRP. H69AR cells + 2 uM doxorubicin, CellTiter-Glo, 72 h. differential viability (reversal), % at 10 µM. 85,000 compounds, 0.04% hits. AID 602;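 active means viability drop by adding the cancer drug above about 55%, with treated viability meeting a 40% cutoff, limit read from the data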;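 further: viability without doxorubicin minus viability with 2 µM doxorubicin for each compound; larger differential means the compound sensitizes cells more to doxorubicin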
GALR2 blocker: antagonists of human galanin receptor 2 (GALR2) | O43603 | GALR2-expressing cells, antagonist mode | inhibition, % at 4 µM | 140,000 compounds, 0.39% hits | AID 828; in the data active means inhibition above about 27%;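 further: cells stimulated with galanin 1-16 at roughly its EC80; 0% = agonist challenge control and 100% = basal control without agonist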
Active calls of the source: *; . = no result shown.

SMILES	GALR2 ag	S1P2 ag	MRP-1 activ	S1P2 antag	MRP reversal	GALR2 blocker
COc1ccc(OC)c(NC(=O)CSc2nc3c(c(=O)n(C)c(=O)n3C)n2C)c1	0.2	17.5*	-1.0	-42.0	-8.2	6.7
Cc1cccc(Cc2cnc(NC(=O)CN3C(=O)/C(=C/c4ccccc4)SC3=S)s2)c1	-4.7	-8.5	5.6*	23.1	.	4.2
CC(/C=N/N1CCN(c2ccccn2)CC1)=C\c1ccccc1	-1.9	.	5.0*	.	.	-4.2
COc1ccc2[nH]c(C)c(CN3CCCC(C)C3)c(=O)c2c1 (stereo not drawn)	.	.	.	.	-12.2	.
Cc1ccc(CNC(=O)C(=O)NCC(c2ccco2)N2CCOCC2)cc1 (stereo not drawn)	-0.6	.	1.5	.	.	-3.9
FC(F)(F)c1nc(-c2ccncc2)ncc1-c1nnnn1-c1ccccc1	-2.0	-9.7	-3.0	24.0	.	-8.7
O=C1CC(N2CCN(c3nc4ccccc4s3)CC2)C(=O)N1c1ccc(F)cc1 (stereo not drawn)	-0.3	-1.0	4.9*	7.4	-1.3	-1.2
CCc1nc2ccccc2c(C(=O)OCC(=O)Nc2cccc(S(=O)(=O)N3CCOCC3)c2)c1C	0.1	17.8*	-5.0	15.2	-24.5	13.3
Cc1nc(/N=C(\N)NC(=O)N2c3ccccc3Sc3ccccc32)nc2ccccc12	0.5	.	6.5*	.	.	10.6
Cc1ccc(-n2c(C)nnc2SCC(=O)Nc2ccccc2)cc1	-0.5	-8.0	5.9*	-1.2	7.9	-2.8
Cc1nc2sc3c(NCc4ccco4)ncnc3c2c2c1COC(C)(C)C2	-1.6	26.5*	-1.4	-34.1	.	-13.5
CCn1nc(NC(=O)c2ccccn2)c2cc3cccc(C)c3nc21	6.2	18.6*	-0.9	-32.7	-12.2	-17.2
c1ccc2c(-c3nc(C4CCCCC4)no3)cc(-c3ccncc3)nc2c1	-1.7	1.0	7.6*	-16.0	2.5	-1.1
Cc1cc(NC(=O)CSc2nc(-c3ccccc3)c(C#N)c(=O)[nH]2)no1	-0.9	-0.5	9.1*	-3.8	3.9	-1.8
CCOC(=O)COc1ccc2ccccc2c1/C=C/[N+](=O)[O-]	2.5	.	-4.3	.	.	25.8
O=C(CSc1nc2ccccc2c(=O)[nH]1)c1cccs1	-0.9	-2.4	-0.9	-9.3	-4.1	0.8
CN(Cc1ccccc1)S(=O)(=O)c1ccc(NC(=S)NC(=O)C(C)(C)C)cc1	-0.4	.	-3.6	.	.	1.4
COc1cc2c(cc1OC)C1=C(C#N)COCN1CC2	-2.7	16.0	-3.6	-45.5	.	-6.7
Fc1ccccc1N1CC(c2ccccc2)C(c2cccs2)=N1 (stereo not drawn)	45.5*	23.3*	-2.0	-33.9	5.8	-6.8
COc1ccc(S(=O)(=O)NCCC(=O)NCc2cccs2)cc1	-3.2	-4.9	-1.5	15.2	-3.7	6.9
COc1ccc(C(O)(C(=O)NNc2ccc(C)cc2)c2cccs2)cc1 (stereo not drawn)	-1.4	-7.3	-4.5	6.0	.	-2.5
CCc1nc2ccccc2c(C(=O)OCC(=O)Nc2ccc(S(=O)(=O)N3CCOCC3)cc2)c1C	1.0	.	-1.8	.	-34.9	2.5
Cc1n[nH]c(C)c1N1C(=O)c2cccc3c(N4CCCCCC4)ccc(c23)C1=O	1.0	-10.1	-3.4	33.1	-2.9	17.7
O=S1(=O)C=C(Sc2nnc(-c3ccccc3)o2)c2ccccc21	-3.0	.	-3.2	.	0.4	87.7*
Cc1ccc(-c2cc(C(=O)NCc3cccnc3)no2)cc1	-0.6	-8.8	-1.1	2.2	.	-10.8
SMILES	GALR2 ag	S1P2 ag	MRP-1 activ	S1P2 antag	MRP reversal	GALR2 blocker
Cc1ccc(C2(C)NC(=O)N(CC(=O)NCc3cccs3)C2=O)cc1 (stereo not drawn)	-1.1	.	-0.9	.	.	4.9
CC1CN(C2CC(C)(C)NC(C)(C)C2)CCC1=O (stereo not drawn)	0.0	-3.4	0.2	2.0	7.2	-2.2
CCn1cc(C(=O)NCc2ccc(C)o2)c2cc(OC)c(OC)cc2c1=O	-0.1	17.4*	-4.6	-21.7	-0.9	-9.1
CCOC(=O)C1C(=O)C=C(C)C(C(=O)OCC)C1c1ccc(OC)cc1 (stereo not drawn)	-2.0	-2.6	-2.7	-0.9	-10.6	1.7
Cn1nnnc1SCC(=O)N1c2ccccc2Sc2ccccc21	-1.1	1.7	-2.9	15.0	11.0	-4.7
N#Cc1c(-c2ccccc2)nc(SCC(=O)Nc2ccccc2)[nH]c1=O	0.0	.	9.6*	.	.	10.6
Cc1cccc(NC(=O)c2cc(NC(=O)c3ccccc3)ccc2N2CCCCC2)c1	-1.3	-0.4	1.2	6.3	0.2	-12.4
CCOC(=O)N1CCN(C(=S)Nc2ccc(C)c(C)c2)CC1	-1.6	.	-1.1	.	.	11.1
O=C(NCCN1C(=O)S/C(=C/c2ccccc2)C1=O)C1CCCN1C(=O)c1cccs1 (stereo not drawn)	-1.6	.	7.5*	.	.	24.4
Cc1nc2cc(-c3ccc(Cl)cc3)nn2c(C)c1CCC(=O)NC(C)c1ccc2c(c1)OCCO2 (stereo not drawn)	0.8	.	5.5*	.	.	5.3
CC(NC(=O)c1ccc(Br)cc1)c1ccc2c(c1)CCCC2 (stereo not drawn)	-0.6	.	5.6*	.	.	3.4
Cc1ccccc1-n1nc(C(=O)c2cccs2)cc(-c2nc3ccccc3[nH]2)c1=N	-2.6	24.3*	-4.5	-12.3	-20.1	11.7
COc1ccc(Cc2nc(C(=O)Nc3ccc(Cl)cc3)cs2)cc1	-2.3	-3.6	0.3	-20.0	3.7	-10.0
COc1ccccc1NC(=O)c1cccs1	-1.6	-8.5	-0.7	8.8	.	7.3
Cn1nnc(NC(=O)COc2ccc(C3CCCCC3)cc2)n1	-2.0	5.4	5.3*	-1.8	13.3	0.1
CCOC(=O)c1nc(S(C)(=O)=O)ncc1Cl	-2.1	-6.3	-0.7	24.1	0.1	35.7*
CCCCCCN1CC(O)=C(c2nc3ccccc3[nH]2)C1=N	7.2*	.	-2.9	.	4.5	26.0
O=C(Nc1ccccc1C(=O)NC1CCCC1)NC1CCCC1	0.1	-3.5	-0.5	-9.3	-8.3	-7.9
CCOC(=O)COn1c(=O)c[n+]([O-])c2ccccc21	-1.6	-0.5	-2.2	-3.9	-10.5	-18.6
O=C1c2ccsc2SCCN1Cc1c(Cl)cccc1Cl	-1.8	-6.5	7.0*	-9.0	8.9	6.8
O=C(Nc1cccc(S(=O)(=O)N2CCOCC2)c1)c1ccc(N2CCOCC2)c([N+](=O)[O-])c1	-1.2	.	-1.4	.	.	-0.5
CCCCSc1nc(C)[nH]c1[N+](=O)[O-]	-2.7	-2.4	-0.6	0.3	-4.2	2.2
C/C=C(/C)C(=O)OC1c2c(ccc3ccc(=O)oc23)OC(C)(C)C1OC(C)=O (stereo not drawn)	0.0	20.2*	-2.0	-5.1	-18.6	-1.5
O=C(CN1CCCCCC1)N1c2ccccc2C=Cc2ccccc21	-2.1	-7.8	0.3	1.7	-0.7	12.2
COc1ccc(-c2cc3nc(-c4ccccc4)cc(N4CCC5(CC4)OCCO5)n3n2)cc1	0.7	-1.8	9.0*	1.4	1.6	-12.4
O=C(CCn1c(SCC(=O)NCc2ccco2)nc2ccccc2c1=O)NCCc1ccccc1	-0.8	0.5	-1.5	15.3	14.2	-5.6
NC(Cc1ccc2nsnc2c1)C(=O)O (stereo not drawn)	-2.2	-5.3	.	17.4	-6.3	19.6
Cc1ccc(S(=O)(=O)Oc2ccc(C3C4=C(CCCC4=O)N(CCC(=O)O)C4=C3C(=O)CCC4)cc2Cl)cc1	6.6*	.	0.4	.	.	8.8
